# PMC11006913
# Substitutions are numbered along the chain they refer to.
# How the values were obtained:
# Assay in all cases: PBM; 200 nM protein, PBS
# Settings in all cases: dsDNA, one strand shown
# [1] = target: HOXC9 (Homo sapiens, UniProt P31274 178-260, K195R)
# [2] = target: HOXC9 (Homo sapiens, UniProt P31274 178-260)
# [3] = target: HOXC9 (Homo sapiens, UniProt P31274 178-260, R193K)
# [4] = target: HOXC9 (Homo sapiens, UniProt P31274 178-260, R222W)
# [5] = target: T1, VENTX (Homo sapiens, UniProt O95231 78-163)
# T1 sequence: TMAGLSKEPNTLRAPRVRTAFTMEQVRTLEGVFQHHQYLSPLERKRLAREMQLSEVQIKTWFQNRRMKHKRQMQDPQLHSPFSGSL
# [6] = target: ALX4 (Homo sapiens, UniProt Q9H161 200-286)
# [7] = target: HOXA7 (Homo sapiens, UniProt P31268 116-202)
# [8] = target: HOXC10 (Homo sapiens, UniProt Q9NYD6 254-340)
# [9] = target: HOXC10 (Homo sapiens, UniProt Q9NYD6 254-340, K271E)
# [10] = target: HOXA7 (Homo sapiens, UniProt P31268 116-202, W177C)
# [11] = target: T2, VENTX (Homo sapiens, UniProt O95231 78-163, Y115F)
# T2 sequence: T1 sequence with Y38F
# [12] = target: HOXB6 (Homo sapiens, UniProt P17509 132-218, K202E)
# [13] = target: HOXB6 (Homo sapiens, UniProt P17509 132-218)
# [14] = target: T3, SIX6 (Homo sapiens, UniProt O95475 114-200, L143V)
# T3 sequence: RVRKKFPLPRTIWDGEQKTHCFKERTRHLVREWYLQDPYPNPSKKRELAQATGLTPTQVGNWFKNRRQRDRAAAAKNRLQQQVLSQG
# [15] = target: HOXA2 (Homo sapiens, UniProt O43364 129-215, R185T)
# [16] = target: HOXA2 (Homo sapiens, UniProt O43364 129-215)
# Chain of HOXA2 (Homo sapiens, UniProt O43364 129-215) (O43364 129-215): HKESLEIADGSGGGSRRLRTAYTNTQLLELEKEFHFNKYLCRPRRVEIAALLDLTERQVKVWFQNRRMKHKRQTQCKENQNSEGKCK
# Chain of HOXC9 (Homo sapiens, UniProt P31274 178-260, K195R) (P31274 178-260 K195R): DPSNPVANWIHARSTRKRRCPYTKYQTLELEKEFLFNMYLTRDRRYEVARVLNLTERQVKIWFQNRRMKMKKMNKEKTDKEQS
# Chain of HOXC9 (Homo sapiens, UniProt P31274 178-260, R222W) (P31274 178-260 R222W): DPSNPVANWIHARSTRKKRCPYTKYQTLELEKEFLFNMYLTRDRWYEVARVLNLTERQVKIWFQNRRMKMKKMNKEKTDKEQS
# Chain of HOXC9 (Homo sapiens, UniProt P31274 178-260) (P31274 178-260): as the sequence (P31274 178-260 R222W) above, with W45R counted along it
# Chain of HOXC9 (Homo sapiens, UniProt P31274 178-260, R193K) (P31274 178-260 R193K): as the sequence (P31274 178-260 R222W) above, with R16K, W45R counted along it
# Chain of HOXA7 (Homo sapiens, UniProt P31268 116-202, W177C) (P31268 116-202 W177C): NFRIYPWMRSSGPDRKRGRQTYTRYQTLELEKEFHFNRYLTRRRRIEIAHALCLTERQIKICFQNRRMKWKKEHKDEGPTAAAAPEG
# Chain of HOXC10 (Homo sapiens, UniProt Q9NYD6 254-340, K271E) (Q9NYD6 254-340 K271E): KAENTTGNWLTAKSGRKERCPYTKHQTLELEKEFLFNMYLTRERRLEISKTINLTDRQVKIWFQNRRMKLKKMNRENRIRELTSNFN
# Chain of HOXA7 (Homo sapiens, UniProt P31268 116-202) (P31268 116-202): as the sequence (P31268 116-202 W177C) above, with C62W counted along it
# Chain of HOXC10 (Homo sapiens, UniProt Q9NYD6 254-340) (Q9NYD6 254-340): as the sequence (Q9NYD6 254-340 K271E) above, with E18K counted along it
# Chain of ALX4 (Q9H161 200-286): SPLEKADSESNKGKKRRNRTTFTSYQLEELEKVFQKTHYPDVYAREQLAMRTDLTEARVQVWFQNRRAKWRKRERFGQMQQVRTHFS
# Chain of HOXB6 (Homo sapiens, UniProt P17509 132-218, K202E) (P17509 132-218 K202E): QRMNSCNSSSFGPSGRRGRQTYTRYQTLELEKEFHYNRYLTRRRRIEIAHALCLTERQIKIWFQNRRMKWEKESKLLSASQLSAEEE
# Chain of HOXA2 (Homo sapiens, UniProt O43364 129-215, R185T) (O43364 129-215 R185T): as the sequence (O43364 129-215) above, with R57T counted along it
# Chain of HOXB6 (Homo sapiens, UniProt P17509 132-218) (P17509 132-218): as the sequence (P17509 132-218 K202E) above, with E71K counted along it
sequence,measurement,setting,value
ACGCCATA,binding signal,[1],"11 upbm affinity estimate (log intensity, higher = more binding, comparable within an allelic series)"
same,binding signal,[2],"10.9 upbm affinity estimate (log intensity, higher = more binding, comparable within an allelic series)"
same,binding signal,[3],"11 upbm affinity estimate (log intensity, higher = more binding, comparable within an allelic series)"
same,binding signal,[4],"10.2 upbm affinity estimate (log intensity, higher = more binding, comparable within an allelic series)"
ATTTAGTC,binding signal,[5],"10.2 upbm affinity estimate (log intensity, higher = more binding, comparable within an allelic series)"
CCTGCACC,binding signal,[1],"9.28 upbm affinity estimate (log intensity, higher = more binding, comparable within an allelic series)"
same,binding signal,[2],"9.29 upbm affinity estimate (log intensity, higher = more binding, comparable within an allelic series)"
same,binding signal,[3],"9.3 upbm affinity estimate (log intensity, higher = more binding, comparable within an allelic series)"
same,binding signal,[4],"9.7 upbm affinity estimate (log intensity, higher = more binding, comparable within an allelic series)"
CCTCTGGA,binding signal,[1],"9.66 upbm affinity estimate (log intensity, higher = more binding, comparable within an allelic series)"
same,binding signal,[2],"9.58 upbm affinity estimate (log intensity, higher = more binding, comparable within an allelic series)"
same,binding signal,[3],"9.64 upbm affinity estimate (log intensity, higher = more binding, comparable within an allelic series)"
same,binding signal,[4],"9.74 upbm affinity estimate (log intensity, higher = more binding, comparable within an allelic series)"
CGACTTAA,binding signal,[5],"10.1 upbm affinity estimate (log intensity, higher = more binding, comparable within an allelic series)"
same,binding signal,[6],"10.3 upbm affinity estimate (log intensity, higher = more binding, comparable within an allelic series)"
CAGGTCCC,binding signal,[7],"8.47 upbm affinity estimate (log intensity, higher = more binding, comparable within an allelic series)"
same,binding signal,[8],"10 upbm affinity estimate (log intensity, higher = more binding, comparable within an allelic series)"
same,binding signal,[9],"10.1 upbm affinity estimate (log intensity, higher = more binding, comparable within an allelic series)"
same,binding signal,[10],"8.4 upbm affinity estimate (log intensity, higher = more binding, comparable within an allelic series)"
CATTTACG,binding signal,[5],"10.4 upbm affinity estimate (log intensity, higher = more binding, comparable within an allelic series)"
CCAGCCCG,binding signal,[1],"9.66 upbm affinity estimate (log intensity, higher = more binding, comparable within an allelic series)"
same,binding signal,[2],"9.72 upbm affinity estimate (log intensity, higher = more binding, comparable within an allelic series)"
same,binding signal,[3],"9.7 upbm affinity estimate (log intensity, higher = more binding, comparable within an allelic series)"
same,binding signal,[4],"9.67 upbm affinity estimate (log intensity, higher = more binding, comparable within an allelic series)"
GATGATCA,binding signal,[5],"9.89 upbm affinity estimate (log intensity, higher = more binding, comparable within an allelic series)"
same,binding signal,[11],"9.51 upbm affinity estimate (log intensity, higher = more binding, comparable within an allelic series)"
GATTGAGC,binding signal,[5],"9.7 upbm affinity estimate (log intensity, higher = more binding, comparable within an allelic series)"
ACCGATCT,binding signal,[5],"9.79 upbm affinity estimate (log intensity, higher = more binding, comparable within an allelic series)"
GAGAGCTC,binding signal,[1],"9.48 upbm affinity estimate (log intensity, higher = more binding, comparable within an allelic series)"
same,binding signal,[2],"9.56 upbm affinity estimate (log intensity, higher = more binding, comparable within an allelic series)"
same,binding signal,[3],"9.3 upbm affinity estimate (log intensity, higher = more binding, comparable within an allelic series)"
same,binding signal,[4],"9.65 upbm affinity estimate (log intensity, higher = more binding, comparable within an allelic series)"
TTATGCAA,binding signal,[5],"9.95 upbm affinity estimate (log intensity, higher = more binding, comparable within an allelic series)"
GAGTCCGC,binding signal,[7],"8.56 upbm affinity estimate (log intensity, higher = more binding, comparable within an allelic series)"
same,binding signal,[8],"10.1 upbm affinity estimate (log intensity, higher = more binding, comparable within an allelic series)"
same,binding signal,[12],"9.05 upbm affinity estimate (log intensity, higher = more binding, comparable within an allelic series)"
same,binding signal,[9],"10.1 upbm affinity estimate (log intensity, higher = more binding, comparable within an allelic series)"
same,binding signal,[10],"8.39 upbm affinity estimate (log intensity, higher = more binding, comparable within an allelic series)"
same,binding signal,[13],"8.98 upbm affinity estimate (log intensity, higher = more binding, comparable within an allelic series)"
AAAATGCT,binding signal,[5],"9.84 upbm affinity estimate (log intensity, higher = more binding, comparable within an allelic series)"
ACCGCTTA,binding signal,[5],"10.8 upbm affinity estimate (log intensity, higher = more binding, comparable within an allelic series)"
CCGGAAGG,binding signal,[1],"9.63 upbm affinity estimate (log intensity, higher = more binding, comparable within an allelic series)"
same,binding signal,[2],"9.81 upbm affinity estimate (log intensity, higher = more binding, comparable within an allelic series)"
same,binding signal,[3],"9.73 upbm affinity estimate (log intensity, higher = more binding, comparable within an allelic series)"
same,binding signal,[4],"9.78 upbm affinity estimate (log intensity, higher = more binding, comparable within an allelic series)"
GGATATAA,binding signal,[14],"10.5 upbm affinity estimate (log intensity, higher = more binding, comparable within an allelic series)"
CGCGTTTA,binding signal,[5],"10.2 upbm affinity estimate (log intensity, higher = more binding, comparable within an allelic series)"
CGATAACC,binding signal,[5],"9.81 upbm affinity estimate (log intensity, higher = more binding, comparable within an allelic series)"
GGTGATAA,binding signal,[5],"10.3 upbm affinity estimate (log intensity, higher = more binding, comparable within an allelic series)"
AACCAAAT,binding signal,[5],"10 upbm affinity estimate (log intensity, higher = more binding, comparable within an allelic series)"
same,binding signal,[15],"9.12 upbm affinity estimate (log intensity, higher = more binding, comparable within an allelic series)"
same,binding signal,[16],"9.13 upbm affinity estimate (log intensity, higher = more binding, comparable within an allelic series)"
CCCCAGCC,binding signal,[1],"9.49 upbm affinity estimate (log intensity, higher = more binding, comparable within an allelic series)"
same,binding signal,[2],"9.68 upbm affinity estimate (log intensity, higher = more binding, comparable within an allelic series)"
same,binding signal,[3],"9.69 upbm affinity estimate (log intensity, higher = more binding, comparable within an allelic series)"
same,binding signal,[4],"9.68 upbm affinity estimate (log intensity, higher = more binding, comparable within an allelic series)"
AATGGGGA,binding signal,[5],"10.3 upbm affinity estimate (log intensity, higher = more binding, comparable within an allelic series)"
CGTGATCA,binding signal,[5],"9.86 upbm affinity estimate (log intensity, higher = more binding, comparable within an allelic series)"
same,binding signal,[11],"9.57 upbm affinity estimate (log intensity, higher = more binding, comparable within an allelic series)"
TATGAATA,binding signal,[5],"10.3 upbm affinity estimate (log intensity, higher = more binding, comparable within an allelic series)"
TCCTTCGA,binding signal,[1],"9.75 upbm affinity estimate (log intensity, higher = more binding, comparable within an allelic series)"
same,binding signal,[2],"9.66 upbm affinity estimate (log intensity, higher = more binding, comparable within an allelic series)"
same,binding signal,[3],"9.72 upbm affinity estimate (log intensity, higher = more binding, comparable within an allelic series)"
same,binding signal,[4],"9.84 upbm affinity estimate (log intensity, higher = more binding, comparable within an allelic series)"
CATCATCA,binding signal,[5],"10.4 upbm affinity estimate (log intensity, higher = more binding, comparable within an allelic series)"
CTCACCAG,binding signal,[1],"9.79 upbm affinity estimate (log intensity, higher = more binding, comparable within an allelic series)"
same,binding signal,[2],"9.75 upbm affinity estimate (log intensity, higher = more binding, comparable within an allelic series)"
same,binding signal,[3],"9.75 upbm affinity estimate (log intensity, higher = more binding, comparable within an allelic series)"
same,binding signal,[4],"9.9 upbm affinity estimate (log intensity, higher = more binding, comparable within an allelic series)"
